In one assay the target is SELO. The experiment in a line: pooled miR-30 sensor sort-seq; sequence = guide strand. The note with it: shRNA.
AACACGTCGCGCACCACCGTGG returned a sensor-assay potency score (higher = more potent) of -0.914. The same measure, in the same setting: to TTGAGCTGCAGCTCCCAGCGCT belongs -0.647; to TTCCTCAGCACGTACTTCGGGT, -0.346. Turning to TCGCTGCATAGAAACTCCCGGA, the sensor-assay potency score (higher = more potent) is -0.819.

Turning to ATCTTCTGCAGGTAGTGCCTTT, the sensor-assay potency score (higher = more potent) is -1.13. TTGTCGGTGTTGAGCACGCCGT yielded a sensor-assay potency score (higher = more potent) of -1.37. In turn, TTGCCGCTGAAGAACAGCGCGG came in with a sensor-assay potency score (higher = more potent) of -1.34.

For another assay, the target named is SEMA3B. The description is as above. Conditions: shRNA.
TTGGTGGAACTGAAGGTGCCAA returned a sensor-assay potency score (higher = more potent) of -0.717. ATGCTGTACACGCACACCGCAG registered a sensor-assay potency score (higher = more potent) of -1.8. On the same count and under the same terms, the same measure for TCTCCGGAGCACAACGTGCTGG: -0.802; for TCACACTCCAGAAAGGCGCTGC: 0.144. Still for that read-out and setting: to TTGCATGCTGGTGACAGCGGCC belongs -0.767.

TACTTTAGTACAGTCGGCCTGC showed a sensor-assay potency score (higher = more potent) of 0.558. Still for that read-out and setting: the same measure for TAGATTTTGTCGTCGTCTGGGT: 0.074; for TTCAGGAACGTCGTCCACTTGT: -0.531. The same measure, in the same setting: the same measure for AACTGGATGACATCGTCTGGGA: -0.898; for TTGGAAGAAATTTGCATGCTGG: 0.12.

TTGTGTTCCAGCAGCGCGGGAC: the sensor-assay potency score (higher = more potent) was -0.691. Still for that read-out and setting: to TACCTTGACAAACTTGGGCTCA belongs -0.131.

A further assay concerns the target SEMA5A. Described as above. The note with it: shRNA.
Consider ATTAGAGTCAAACACACACGGC, for which the sensor-assay potency score (higher = more potent) is -0.728.

In turn, TTTCGATTCTCTGTCTTCCCAC showed a sensor-assay potency score (higher = more potent) of 0.0611. With TATCGTTCTTGCACACCCGGGC, the sensor-assay potency score (higher = more potent) is -0.125. Same read-out and setting: the same measure for TTCTTCGCTCTGAACTCCCGTA: -0.152.

In turn, TCTTCCAGCAAACAGCTGCTTG showed a sensor-assay potency score (higher = more potent) of -1.24.

Sequence TAGAACAGTACCGCATTTCGAT gave a sensor-assay potency score (higher = more potent) of -0.368. On the same count and under the same terms, the same measure for ATATCGTTCTTGCACACCCGGG: -1.15; for ATCTCTTCCAGCAAACAGCTGC: -0.82; for TTGCAGTATCTTTCCTCGCGGT: -0.492.

Regarding TTAGAGTCAAACACACACGGCC, the sensor-assay potency score (higher = more potent) is -0.151. Take TTGAAGACGCACACAGCTGAGG: the sensor-assay potency score (higher = more potent) is -0.713. Same read-out and setting: the same measure for TTATGAAATATTATGGACCTAT: -0.515.

The target in another assay is SEMA6D. Described as above. Conditions: shRNA.
The sequence TAATAGACTGCAGAACATCAAA yielded a sensor-assay potency score (higher = more potent) of -1.03. On the same count and under the same terms, the same measure for TTTTTTTTGACATTTGTGCAAG: -0.63; for TTGGGTGGTAGCTCTTTCCGAC: -0.271.

The sequence TTTAGGAGAATCAATATTCTGT displayed a sensor-assay potency score (higher = more potent) of -0.109.

In the case of TATGTCTGTAATAGACTGCAGA, the sensor-assay potency score (higher = more potent) was -0.657. Same read-out and setting: the same measure for TACTGTATAAACTTGATCCCTG: 0.49; for TTTCTTTCCTTGAAGCTCCATG: -0.704; for TTTTACATGATCCATAACGCTC: -0.732. With TTGATTTGTATTATGTCTGTAA, the sensor-assay potency score (higher = more potent) amounted to 0.267.
Note: reference of the scale not given here.
